These results are taken from PubChem BioAssay.

Activity calls are given as the source filed them.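 The calls were made as follows, unless noted: active = primary screen active and over 50% activation in each of two duplicate runs; inactive = the rest.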

One assay relates to TRPC4 beta (transient receptor potential cation channel C4), mouse. Kind of assay: TRPC4 cation channel opening, retest – cell-based, Fluo4 calcium, HEK293 TRPC4beta/mu-opioid, duplicates, 10 µM, confirmation (AID 2426;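 active = fluorescence ratio normalized to control raised more than 50% in primary screen plus both repeat runs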). Particulars: Fluo4 calcium fluorescence, at 10 µM.
Consider `COC(=O)c1ccccc1NC(=O)c1cnn2cccnc12`, for which the outcome was inactive.
Still for that read-out and setting: the entry for `Cc1cc(Cl)ccc1OC(C)C(=O)Nc1ccccc1N1CCOCC1` (stereo not drawn) is “inactive”; for `CC(C(=O)c1ccc(Br)cc1)[n+]1cccc(NC(=O)c2ccccc2)c1` (stereo not drawn) it is “inactive”.
The same measure, in the same setting: next, `Cn1c(SCCOc2ccccc2F)nc2ccccc2c1=O`: “inactive”; `O=C(CN1CCCN(S(=O)(=O)c2ccc(F)cc2)CC1)Nc1ccccc1Br`: “inactive”.
As for `Cc1c(CCOC(=O)c2ccccc2)sc[n+]1CC(=O)c1ccc(Br)cc1`, the outcome was inactive.
For the molecule `Cc1c(N2C(=O)/C(=C/c3ccccc3)SC2=S)c(=O)n(-c2ccccc2)n1C`, the outcome was inactive.
Regarding `CCOC(=O)Cc1csc(NC(=O)NC2(C(F)(F)F)Oc3cc(Cl)c(Cl)cc3O2)n1`, the result was inactive.
Same read-out and setting: next, `CCCn1nc(C(=O)NC2CCCc3ccccc32)c2ccccc2c1=O` (stereo not drawn): “inactive”.
On the same count and under the same terms, the entry for `CCOC(=O)c1c(C)n(-c2ccc(C)cc2)c2ccc(OCC(O)CNCC3CCCO3)cc12` (stereo not drawn) is “inactive”.
Same read-out and setting: next, `O=C(NCCCN1CCN(CCCNC(=O)c2cccc(Cl)c2)CC1)c1cccc(Cl)c1`: “inactive”.
As for `COC(=O)[C@@]12CCCCN1[C@H](c1ccc(-c3ccc(C(C)=O)cc3)cc1)[C@@H]1C(=O)N(C)C(=O)[C@@H]12`, the result was inactive.
Turning to `Cc1ccc(CNC(=O)CSc2nc(=O)n3ccccc3n2)cc1`, the outcome was inactive.
The same measure, in the same setting: next, `CCCCCCc1cc2cc(-c3nnc(-c4ccccc4O)o3)c(=O)oc2cc1O`: “inactive”.
The same measure, in the same setting: next, `CCCCN(C)CCNC(=O)C1CCCN(S(=O)(=O)c2cccc3nsnc23)C1` (stereo not drawn): “inactive”; `Cc1cccc(NC(=O)CNC(=O)CN2C(=O)NC3(CCCCC3C)C2=O)c1C` (stereo not drawn): “inactive”; `CC(C)c1ccc(OCc2ccc(C(=O)N3CCCC3)o2)cc1`: “inactive”.
For the molecule `COc1ccc(-n2cc(CNCc3cnc4ccccn34)c(-c3cccc(F)c3)n2)cc1`, the outcome was inactive.
With `COc1ccc(CCN2C(=S)N(C)C(=O)C2CC(=O)Nc2ccc(F)cc2)cc1` (stereo not drawn), the result was inactive.
Still for that read-out and setting: next, `CCOC(=O)C1=NNC(C(=O)c2ccc(Cl)cc2)C1c1ccc(OC)cc1` (stereo not drawn): “inactive”.
The same measure, in the same setting: the entry for `Cc1ccc(C(C)C)c(OCCCCN2CCNCC2)c1` is “inactive”; for `CCOC(=O)CSc1nc2ccccc2c(=O)n1C1CCCC1` it is “inactive”.
Same read-out and setting: next, `Clc1ccc(Cl)c(OCCCCN2CCNCC2)c1`: “inactive”; `COc1ccc(-c2cc(C(=O)N3CC(C)CC(C)C3)c3ccccc3n2)cc1` (stereo not drawn): “inactive”; `Cn1c(N2CCC(C(N)=O)CC2)nc2c1c(=O)n(Cc1ccc(Br)cc1)c(=O)n2C`: “inactive”.
Consider `OC1(c2ccc(Cl)cc2)CN(c2ccccc2)C2=[N+]1CCS2` (stereo not drawn), for which the outcome was inactive.
The same measure, in the same setting: the entry for `CCN(CCCNC(=O)CCCOc1cc(=O)n(C)c2ccccc12)Cc1ccccc1` is “inactive”.
Still for that read-out and setting: the entry for `O=C(NN/C(=N/S(=O)(=O)c1ccc(Cl)cc1)c1ccccc1)c1cccc(Cl)c1` is “inactive”.
The same measure, in the same setting: next, `CCn1c2ccc(F)cc2c2nnc(NN)nc21`: “inactive”; `CCN(CC)CCOCCOc1ccc(Cl)c2ccccc12`: “inactive”; `O=C(NCCCN1CCCC1=O)c1ccc(CNS(=O)(=O)c2ccc(F)cc2)cc1`: “inactive”.
In the case of `Cc1noc(C)c1COC(=O)[C@@H](NC(=O)c1ccccc1Cl)C(C)C`, the outcome was inactive.
Consider `C/C=C/Cn1c(SCCCc2ccccc2)nc2c1c(=O)[nH]c(=O)n2C`, for which the outcome was inactive.
The same measure, in the same setting: the entry for `O=[N+]([O-])c1ccc2c(c1)C=C1CCCCC1(N1CCCC1)O2` (stereo not drawn) is “inactive”.
Same read-out and setting: next, `COc1ccc(CCn2c(=S)[nH]c3cc(C(=O)N4CCOCC4)ccc3c2=O)cc1OC`: “inactive”; `CN(C)CCCCOc1cccc(Br)c1`: “inactive”; `CC1=CC(=O)C(C(C)C)=C/C1=N/OS(=O)(=O)c1ccccc1`: “inactive”.
In the case of `O=C1CC(NS(=O)(=O)c2cccs2)CN1c1ccccc1` (stereo not drawn), the result was inactive.
The same measure, in the same setting: the entry for `OCCNCc1cc(Br)ccc1OCc1ccccc1` is “inactive”.

For a further assay, the system named is transient receptor potential cation channel C4 beta (TRPC4), mouse. Kind of assay: TRPC4 cation channel opening, second retest – cell-based, second round, Fluo4, HEK293 TRPC4beta/mu-opioid, 1 µM, confirmation (AID 2461). As to conditions: Fluo4 calcium fluorescence, at 1 µM.
With `COC(=O)c1ccccc1NC(=O)c1cnn2cccnc12`, the result was inactive.
On the same count and under the same terms, the entry for `Cc1cc(Cl)ccc1OC(C)C(=O)Nc1ccccc1N1CCOCC1` (stereo not drawn) is “inactive”.
Consider `CC(C(=O)c1ccc(Br)cc1)[n+]1cccc(NC(=O)c2ccccc2)c1` (stereo not drawn), for which the result was inactive.
Same read-out and setting: the entry for `Cn1c(SCCOc2ccccc2F)nc2ccccc2c1=O` is “inactive”; for `O=C(CN1CCCN(S(=O)(=O)c2ccc(F)cc2)CC1)Nc1ccccc1Br` it is “inactive”.
The same measure, in the same setting: the entry for `Cc1c(CCOC(=O)c2ccccc2)sc[n+]1CC(=O)c1ccc(Br)cc1` is “inactive”.
Still for that read-out and setting: the entry for `Cc1c(N2C(=O)/C(=C/c3ccccc3)SC2=S)c(=O)n(-c2ccccc2)n1C` is “inactive”; for `CCOC(=O)Cc1csc(NC(=O)NC2(C(F)(F)F)Oc3cc(Cl)c(Cl)cc3O2)n1` it is “inactive”.
For `CCCn1nc(C(=O)NC2CCCc3ccccc32)c2ccccc2c1=O` (stereo not drawn), the outcome was inactive.
For the molecule `CCOC(=O)c1c(C)n(-c2ccc(C)cc2)c2ccc(OCC(O)CNCC3CCCO3)cc12` (stereo not drawn), the outcome was inactive.
On the same count and under the same terms, the entry for `O=C(NCCCN1CCN(CCCNC(=O)c2cccc(Cl)c2)CC1)c1cccc(Cl)c1` is “inactive”; for `COC(=O)[C@@]12CCCCN1[C@H](c1ccc(-c3ccc(C(C)=O)cc3)cc1)[C@@H]1C(=O)N(C)C(=O)[C@@H]12` it is “inactive”; for `Cc1ccc(CNC(=O)CSc2nc(=O)n3ccccc3n2)cc1` it is “inactive”.
In the case of `CCCCCCc1cc2cc(-c3nnc(-c4ccccc4O)o3)c(=O)oc2cc1O`, the outcome was inactive.
Same read-out and setting: next, `CCCCN(C)CCNC(=O)C1CCCN(S(=O)(=O)c2cccc3nsnc23)C1` (stereo not drawn): “inactive”; `Cc1cccc(NC(=O)CNC(=O)CN2C(=O)NC3(CCCCC3C)C2=O)c1C` (stereo not drawn): “inactive”; `CC(C)c1ccc(OCc2ccc(C(=O)N3CCCC3)o2)cc1`: “inactive”.
On the same count and under the same terms, the entry for `COc1ccc(-n2cc(CNCc3cnc4ccccn34)c(-c3cccc(F)c3)n2)cc1` is “inactive”.
For the molecule `COc1ccc(CCN2C(=S)N(C)C(=O)C2CC(=O)Nc2ccc(F)cc2)cc1` (stereo not drawn), the result was inactive.
On the same count and under the same terms, next, `CCOC(=O)C1=NNC(C(=O)c2ccc(Cl)cc2)C1c1ccc(OC)cc1` (stereo not drawn): “inactive”; `Cc1ccc(C(C)C)c(OCCCCN2CCNCC2)c1`: “inactive”.
As to `CCOC(=O)CSc1nc2ccccc2c(=O)n1C1CCCC1`, the result was inactive.
On the same count and under the same terms, next, `Clc1ccc(Cl)c(OCCCCN2CCNCC2)c1`: “inactive”; `COc1ccc(-c2cc(C(=O)N3CC(C)CC(C)C3)c3ccccc3n2)cc1` (stereo not drawn): “inactive”; `Cn1c(N2CCC(C(N)=O)CC2)nc2c1c(=O)n(Cc1ccc(Br)cc1)c(=O)n2C`: “inactive”.
Same read-out and setting: the entry for `OC1(c2ccc(Cl)cc2)CN(c2ccccc2)C2=[N+]1CCS2` (stereo not drawn) is “inactive”; for `CCN(CCCNC(=O)CCCOc1cc(=O)n(C)c2ccccc12)Cc1ccccc1` it is “inactive”; for `O=C(NN/C(=N/S(=O)(=O)c1ccc(Cl)cc1)c1ccccc1)c1cccc(Cl)c1` it is “inactive”.
With `CCn1c2ccc(F)cc2c2nnc(NN)nc21`, the result was inactive.
As to `CCN(CC)CCOCCOc1ccc(Cl)c2ccccc12`, the outcome was inactive.
On the same count and under the same terms, next, `O=C(NCCCN1CCCC1=O)c1ccc(CNS(=O)(=O)c2ccc(F)cc2)cc1`: “inactive”.
With `Cc1noc(C)c1COC(=O)[C@@H](NC(=O)c1ccccc1Cl)C(C)C`, the result was inactive.
On to `C/C=C/Cn1c(SCCCc2ccccc2)nc2c1c(=O)[nH]c(=O)n2C`, for which the outcome was inactive.
With `O=[N+]([O-])c1ccc2c(c1)C=C1CCCCC1(N1CCCC1)O2` (stereo not drawn), the outcome was inactive.
The same measure, in the same setting: next, `COc1ccc(CCn2c(=S)[nH]c3cc(C(=O)N4CCOCC4)ccc3c2=O)cc1OC`: “inactive”.
On the same count and under the same terms, next, `CN(C)CCCCOc1cccc(Br)c1`: “inactive”; `CC1=CC(=O)C(C(C)C)=C/C1=N/OS(=O)(=O)c1ccccc1`: “inactive”; `O=C1CC(NS(=O)(=O)c2cccs2)CN1c1ccccc1` (stereo not drawn): “inactive”.
In the case of `OCCNCc1cc(Br)ccc1OCc1ccccc1`, the result was inactive.
